# Sampled rows, rich in hits. Any-hit rate of the full collection: about 21%.
# Cycloheximide cs: counter-screen hit for Shiga toxin inhibitors, cycloheximide | max response, % | cell reporter, cycloheximide protein synthesis inhibition counterscreen | hit rate 12% among 300,000; in the data active means max response mostly above about 13%, no sharp cut-off; inactive means mostly below about 14%; further: read at 38.3 µM for the half of the compounds with a filed dose; 0% is about no effect
# Pf growth 48h: P. falciparum growth inhibition at 48 hours (one generation). P. falciparum luciferase growth in erythrocytes, 48 h. AID 504832. Potency, µM (highest dose often 28.7 µM), for inactives: at the highest dose activity change, negative = inhibition, hits mostly inhibitors. hit rate 5.9% among 310,000; further: potency means the concentration at half of the fitted maximal effect; on the % scale 0 is the no-effect control and ±100 the full control effect
#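 Erythrocytes infected with P. falciparum carrying an integrated firefly luciferase reporter (2% hematocrit, 0.1% parasitemia final) were exposed to compounds in RPMI 1640 with 0.5% Albumax at 37 C, 5% CO2. Growth inhibition was scored as reduced luminescence.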
# Pf growth 96h: P. falciparum growth inhibition at 96 hour, primary screen for plastid delayed-death inhibitors. hit rate 6.9% among 320,000. P. falciparum luciferase reporter growth, 96 h. AID 504834. Potency, µM (titrated, usually from 28.7 µM), for the others: at the highest dose activity change, negative = inhibition, most hits filed as inhibitors; further: potency means the concentration at half of the fitted maximal effect; on the % scale 0 is the no-effect control and ±100 the full control effect
#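 Plates of compound plus infected erythrocytes (2% hematocrit, 0.05% parasitemia final) incubate 96 hours, 37 C, 5% CO2. Detection reagent added; reduced luminescence from the parasites' luciferase reporter flags inhibition.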
# NS1 inh: influenza NS1 inhibition | Potency, µM (highest dose often 46.1 µM), without a hit: at the top dose activity, positive = more growth | hit rate 0.4% among 270,000 | AID 2326; calls by dose curve; further: potency means the concentration at half of the fitted maximal effect; actives are rising curves; nearly all actives have a fitted effect of over 50% in size
#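 In this qHTS, NS1 from influenza A is expressed in budding yeast, where it slows growth. Cells are switched from glucose to 2% galactose medium (pH 6.0, -URA), treated with compound, and growth recovery is read at OD600.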
# Shiga inhibitor: inhibitors of Shiga toxin in Vero cells; Vero cells, Shiga toxin protein synthesis inhibition reporter; inhibition, % at 38.7 µM; hit rate 9.2% among 290,000; in the data active means inhibition mostly above about 28%, no sharp cut-off; inactive means mostly below about 43%; further: 0% is about no effect
# An asterisk follows results filed as active; ? = inconclusive; . = no result shown; [ ] = remark or other dose. Unless noted, the call rests on the fitted dose curve; in most records, active means well fitted inhibition curve with a large enough effect; inconclusive means small, poorly fitted or top-dose-only effect, or another doubt; inactive means no such curve, though single readings can be large or run the other way.
SMILES,Cycloheximide cs,Pf growth 48h,Pf growth 96h,NS1 inh,Shiga inhibitor
Oc1ccccc1-c1cc(-c2ccc3c(c2)OCCO3)n[nH]1,32*,329%,198%,-33%,47
CCOC(=O)c1[nH]c(C)c(C)c1C,-3,19%,12µM*,-3%,20
COc1cccc2[nH]c(C(=O)NCC3CCCO3)cc12 (stereo not given),14,16%,33%,-2%,74
CCCC#Cc1ccc2c(c1)COc1c3ccccc3nn1-2,.,143%,145%,.,.
O=C(CSc1nnc(-c2ccco2)o1)Nc1ccccc1Cl,16*,174%,146%,-16%,13
Cc1ccc(NC(=O)CN2C(=O)N/C(=C/c3cc(C)n(-c4ccc(C(=O)O)cc4)c3C)C2=O)cc1,33,-19%,?,.,84*
O=C(COc1ccccc1)Nc1ncccn1,14,.,32%,-8%,23
CC(C)Oc1ccc(CN2CCCC(CO)(Cc3ccc(F)cc3)C2)cc1 (stereo not given),-2,?,10%,4%,-7
Cn1nnc(NC(=S)NC(=O)c2cccs2)n1,11,-11%,0%,16%,29
COc1ccc(S(=O)(=O)N2CCC(NC(=O)c3cccnc3)CC2)cc1,-3,?,20%,1%,7
COC(=O)C1=C(C)N(Cc2ccccc2)C(=NCc2cc(OC)c(OC)c(OC)c2)N[C@H]1c1ccccc1,-3,?,?,0%,-3
COc1ccc(Cl)cc1NC(=O)Cc1c(F)cccc1Cl,-3,?,5.9µM*,5%,-8
Cc1ccc(S(=O)(=O)N(C(=O)c2ccncc2)c2ccc(OC(=O)c3ccncc3)c3ccccc23)c(C)c1,-6,.,9.3µM*,0%,-10
O=[N+]([O-])c1ccc(S(=O)(=O)NCC(c2cccnc2)N2CCc3ccccc32)cc1 (stereo not given),.,12µM*,15µM*,.,.
CCN1C(=O)/C(=C\c2ccc(F)cc2)N=C1SCC(=O)NCc1ccco1,-2,15%,12%,3%,5
COc1ccc(OCC(=O)NNC(=S)NC(=O)C2CCCCC2)cc1,15,23%,?,-52%,-13
CCC1=Nc2ccccc2NC2=C1C(=O)CCC2,30*,-9%,-17%,-4%,77*
Cc1cc(CNC(=O)c2cccc(OC3CCN(S(=O)(=O)N(C)C)CC3)c2)on1,64*,-6%,?,-7%,128*
COc1cccc(C2(O)CC(C(F)(F)F)=NN2C(=O)c2ccccn2)c1 (stereo not given),38*,43%,0.52µM*,0%,65*
Cc1csc(NC(=O)CCNC(=O)c2ccccc2Cl)n1,13,0%,26%,.,31
Cc1[nH]c2ccccc2c1/C=N/NC(=O)c1cccc(F)c1,26*,20%,?,1%,62*
N/C(=N\OC(=O)CCC1CCCC1)c1cccnc1,15*,38%,?,-6%,19
O=C(NC(=S)NCc1ccccc1)c1ccc(Br)o1,12,22%,2%,-9%,27
COCCCNC(=O)C1CCCN(S(=O)(=O)c2ccc(C)cc2)C1 (stereo not given),-1,-5%,?,4%,-5
CN1C2CCC1/C(=C\c1ccc(F)cc1)C(=O)/C2=C/c1ccc(F)cc1,-5,0.83µM*,-3%,-9%,-17
SMILES,Cycloheximide cs,Pf growth 48h,Pf growth 96h,NS1 inh,Shiga inhibitor
Cc1cc(/C=C2/NC(=O)N(c3ccccc3)C2=O)c(C)n1C(C)C,40*,-9%,-44%,?,41*
O=C(NC1CCCC1)C(c1ccc(F)cc1)N(Cc1ccccc1Cl)C(=O)CCl (stereo not given),-1,?,?,-3%,-4
COc1cccc2cc(C(=O)N3CCCCCCC3)c(=O)oc12,32*,?,1%,16%,44*
COc1ccccc1NS(=O)(=O)c1cc(NC(=O)c2ccccc2F)ccc1N1CCOCC1,2,0%,9.3µM*,.,-13
Nc1c(N=Nc2ccccc2F)c(=O)[nH]n1-c1ccccc1,44*,151%,384%,-18%,63*
CC(C)(C)C1CCc2c(sc(NC(=O)c3cccs3)c2C(N)=O)C1 (stereo not given),32*,187%,-5%,1%,63*
CN(C)c1ccc(/C=N/NC(=O)c2ccccc2)cc1,33*,60%,37%,-8%,53*
Cc1cccc(C(=O)Nc2ccc3c(c2)ncn3C)c1,51*,219%,279%,-4%,69*
O=C(CSc1nc2ccccc2c(=O)n1-c1ccccc1)N1CCC1,-5,?,?,.,-20
S=C(c1ccc(N2CCCC2)c(Br)c1)N1CCCCC1,12*,?,11%,4%,17
COc1ccc(-c2csc(C)n2)cc1Br,35*,15%[5.75 µM],20%,.,74*
Cc1ccc(C(=O)Cn2c3[n+](c4ccccc42)CC(O)CS3)cc1 (stereo not given),2,?,10%,4%,-8
COc1ccc(/C=C(/NC(=O)c2ccccc2)c2nc3ccc(Cl)cc3[nH]2)cc1OC,-6,-3%,0%,?,18
O=C1C=C(c2cccc(Cl)c2O)C[C@@H](c2ccc(Cl)cc2)C1,.,2.9µM*,1.5µM*,.,.
CC(=O)NCCc1c[nH]c2ccccc12,-1,13%,13%,0%,0
CCC(=O)Oc1ccc2ccccc2c1CNC(=O)c1ccccc1,7,?,9.3µM*,-22%,-3
O=C(O)c1ccc(/C=N/N2CCN(Cc3ccccc3)CC2)cc1,0,-2%,-14%,6%,-1
CC(Oc1ccc(Cl)cc1)C(=O)NCC1CCCO1 (stereo not given),-4,14%,-1%,-3%,-7
COc1cc(NC(=O)c2ccccc2-n2cnnn2)cc(OC)c1,.,-13%,20%,.,.
O=C(NCc1ccccc1Cl)C(=O)NCC1OCCN1S(=O)(=O)c1cccs1 (stereo not given),21*,-20%,-14%,.,28
O=C(c1ccc(S(=O)(=O)N2CCOCC2)cc1)N1CCOCC1,1,56%,0%,7%,-11
N#CCc1nc2c3c4c(sc3ncn2n1)CCCC4,-1,.,10µM*,6%,-7
COc1ccccc1NC(=O)C1CCC(CNc2c(N3CCCCC3)c(=O)c2=O)CC1 (stereo not given),-1,34%,0%,3%,-4
COc1ccc(C2C(C(=O)OC3CCCCC3)=C(C)Nc3nnnn32)c(OC)c1OC (stereo not given),-2,9.3µM*,5%,-17%,1
COC(=O)C(=O)Nc1cccc2cccnc12,-1,.,.,.,-8
Cc1ccc2cc(CNC(C)C)c(=O)[nH]c2c1,-1,.,5.2µM*,1%,-5
